# Publication PMC5540273 (PLoS ONE, 2017)
# Key:
# Conditions in all cases: concentration: 1 μM, replicates: in singlicate; n = 1
# SRPK2 = test system: SRPK2
# SRPK3 = test system: SRPK3
# STK16 = test system: STK16
# STK33 = test system: STK33
# STK35 = test system: STK35
# STK36 = test system: STK36
# STK39 = test system: STK39
# SYK = test system: SYK
# SgK110 = test system: SgK110
# TAK1 = test system: T1, TAK1
# T1 construct: gene MAP3K7
# 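Note: KINOMEscan kinase panel screen.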
SMILES,%Inh (SRPK2) [%],%Inh (SRPK3) [%],%Inh (STK16) [%],%Inh (STK33) [%],%Inh (STK35) [%],%Inh (STK36) [%],%Inh (STK39) [%],%Inh (SYK) [%],%Inh (SgK110) [%],%Inh (TAK1) [%]
Cc1ccc(NC(=O)Nc2ccc(Cl)c(C(F)(F)F)c2)cc1-c1ccc(C(=O)Nc2ccncc2)cc1 [GSK1398470],0,23,0,6,8,37,0,13,0,0
O=C1NC(=O)C(c2ccc(Cl)cc2)=C1Nc1cccc(Cl)c1 [SB-317651],3,8,0,0,0,2,17,0,0,34
COc1ccc(Nc2nccc(NCCNC(=O)Nc3cc(C)ccc3C)n2)cc1 [GSK1379899],0,10,0,0,0,0,0,24,0,0
O=C(Nc1n[nH]c2nc(-c3cccs3)c(Br)cc12)C1CC1 [SB-735297],0,8,0,0,0,12,7,10,0,6
Cl.Cl.Cl.N#Cc1ccc(CCNc2nccc(-c3cccc(CN4CCNCC4)c3)n2)cc1 [GSK2137462],0,0,22,100,0,0,0,9,23,4
O=c1cc(N2CCOCC2)nc2n(Cc3cccc(Cl)c3Cl)c3ccccc3n12 [GSK2299009],0,15,31,18,14,0,0,50,0,0
Cc1ccc(NC(=O)Nc2ccc(Cl)cc2)cc1-c1ccc(C(=O)Nc2ccncc2)cc1 [GSK1398472],0,46,0,0,0,1,0,31,10,0
CC(=O)c1c(C)c2cnc(Nc3ccn(C)n3)nc2n(C2CCCC2)c1=O,0,0,55,0,5,0,0,0,0,11
Fc1ccc(-c2nn3cccc(F)c3c2-c2ccncc2)cc1 [GW475620],0,16,0,5,0,28,1,14,0,0
CS(=O)(=O)CCNCc1nc(-c2ccc3ncnc(Nc4ccc(OCc5ccccc5)c(Cl)c4)c3c2)cs1.Cl [GW582764],36,0,0,0,0,0,4,20,0,0
Nc1cccc(-c2ccc3c(N)n[nH]c3c2)n1 [GSK2192730],0,0,27,0,0,0,1,0,0,43
Fc1ccc(-c2nc3n(c2-c2ccncc2)CCS3)cc1 [GI98581],0,0,0,1,0,7,0,28,0,0
O=C1NC(=O)C(c2ccc(Cl)cc2)=C1Nc1ccc(O)cc1 [SB-340867],18,0,0,0,0,11,0,4,50,0
c1ccc(-c2ccnc3[nH]ccc23)cc1 [SB-693578],7,0,44,0,32,0,33,0,0,11
CC(=O)c1c(C)c2cnc(Nc3ccc(N4CCNCC4)cn3)nc2n(C2CCCC2)c1=O,0,0,0,0,8,0,0,0,0,28
Cc1c(Cn2c(C)c(C)n3c(=O)cc(N4CCOCC4)nc23)cccc1C(F)(F)F [GSK2328680],45,2,0,65,0,0,0,32,0,0
COc1cc2ncnc(Nc3cccc(Br)c3)c2cc1OC.Cl [GI230329],40,0,0,0,0,0,5,13,17,0
CC[C@@H]1CO[C@H](C(=O)Nc2ccccc2)CN1c1cc(-c2ccc3c(N)n[nH]c3c2)nc(NC)n1 [GSK2376236],0,0,21,2,0,0,0,0,0,6
Cc1ccccc1Cn1ccn2c(=O)cc(N3CCOCC3)nc12 [GSK2269905],0,0,0,0,0,0,12,23,0,0
COc1ccc(CSc2nnc(-c3ccc4ncsc4c3)o2)cc1C(F)(F)F,0,0,15,0,0,0,0,0,25,0
COc1nccc(-c2c(-c3ccc(F)cc3)ncn2CCCN2CCOCC2)n1 [SB-282852],26,23,9,0,0,0,6,0,0,43
CCCCc1nn2ncccc2c1-c1ccnc(NC2CC2)n1 [GW684374],0,0,20,0,0,0,0,0,0,0
COc1ccc(CSc2nnc(-c3ccc4c(c3)CCO4)o2)cc1,0,0,5,0,0,0,0,0,26,0

SMILES,%Inh (SRPK2) [%],%Inh (SRPK3) [%],%Inh (STK16) [%],%Inh (STK33) [%],%Inh (STK35) [%],%Inh (STK36) [%],%Inh (STK39) [%],%Inh (SYK) [%],%Inh (SgK110) [%],%Inh (TAK1) [%]
FC(F)(F)c1ccccc1-c1cc(-c2c[nH]nc2-c2ccccn2)ccn1 [GW679396],0,0,20,0,0,29,7,25,0,4
Cn1cncc1-c1cc2c(Nc3ccc(OCc4ccccc4)cc3)ncnc2cn1 [GW281179],0,0,4,0,0,0,12,27,0,0
CNc1nc(-c2ccc3c(N)n[nH]c3c2)cc(N2C[C@@H](C(=O)NC3CCCCC3)OC[C@H]2C)n1 [GSK2375584],30,0,16,13,0,22,6,26,0,0
CS(=O)(=O)CCNCc1nc(-c2ccc3ncnc(Nc4ccc5c(cnn5Cc5ccccc5)c4)c3c2)cs1.Cl.Cl [GW569716],33,9,0,0,0,0,0,13,0,0
Cc1ccccc1-c1cc(-c2c[nH]nc2-c2ccccn2)ccn1 [GW680061],3,4,0,0,0,0,10,36,0,0
COC(=O)c1cccc(NC(=O)NC2CCN(c3ccnc(Nc4ccc(F)cc4)n3)C2)c1 (centres unmarked) [GSK1379725],0,0,0,0,0,0,1,17,0,0
COC(=O)c1cccc(NC(=O)NC2CCN(c3ccnc(Nc4ccc(OC)cc4)n3)C2)c1 (centres unmarked) [GSK1379746],28,0,8,0,0,0,5,0,0,0
Cc1cnc(N)c(/C=C/c2cncc(C(=O)NCCc3ccc(Cl)cc3Cl)c2)c1.Cl [GSK190937],34,0,1,5,0,28,2,22,9,0
COc1ccc(Nc2nccc(N3CCC(NC(=O)C(C)c4ccc(Cl)cc4)C3)n2)cc1 (centres unmarked) [GSK1379735],0,34,0,0,7,1,13,25,0,0
O=C(Nc1n[nH]c2nc(-c3ccco3)c(Br)cc12)C1CCN(Cc2ccccc2)C1.O=C(O)[C@H](O)[C@@H](O)C(=O)O (centres unmarked) [SB-742034],0,0,57,23,0,29,1,0,37,22
CCn1c(-c2c(N)noc2C)nc2cnccc21 [SB-737856],0,2,0,0,0,0,6,1,0,0
O=C(Nc1n[nH]c2nc(-c3cccs3)c(Br)cc12)C1CCCC1 [SB-743341],15,20,23,1,0,1,33,5,18,38
CSc1ccc(-c2nc3n(c2-c2ccncc2)CCC3)cc1 [SKF-105561],25,0,4,11,3,16,0,18,0,0
CNc1nc(-c2ccc3c(N)n[nH]c3c2)cc(N2C[C@@H](C(=O)Nc3ccccc3)CC[C@H]2C)n1 [GSK2298859],29,0,13,9,0,0,6,16,0,0
COc1cccc(C2=C(Nc3cc(Cl)c(O)c(Cl)c3)C(=O)NC2=O)c1 [SB-390767],5,24,11,0,0,0,0,0,0,0
COc1ccc(Nc2nccc(-c3ccc(NC(=O)c4cc5cc(F)ccc5[nH]4)cc3)n2)cc1 [GSK1229496],14,7,2,0,0,0,0,8,0,0
Cc1nccc(-c2c(-c3ccc(F)cc3)ncn2CCCN2CCOCC2)n1.Cl [SB-282975],0,0,0,14,0,10,28,28,26,26
COc1ccc(-c2coc3ccc(-c4nnc(C)o4)cc23)cc1,0,0,21,0,0,13,0,17,52,0
CN1c2ccc(-c3ccc(C(N)=O)cc3)cc2-c2[nH]ncc2S1(=O)=O,8,0,1,0,12,0,3,26,0,31
Cc1ccc(NC(=O)Nc2ccccc2F)cc1-c1ccc(C(=O)Nc2ccncc2)cc1 [GSK1398477],0,28,11,8,21,6,0,44,0,0
CCc1ccc(-c2ccc3c(c2)-c2n[nH]cc2S(=O)(=O)N3C)cc1,14,0,0,0,15,0,0,19,0,0
COC(=O)C(NC(=O)NC1CCN(c2ccnc(Nc3ccc(F)cc3)n2)C1)c1ccccc1 (centres unmarked) [GSK1379712],0,0,0,0,0,29,0,21,19,12
COC(=O)C(Cc1ccccc1)NC(=O)NC1CCN(c2ccnc(Nc3ccc(F)cc3)n2)C1 (centres unmarked) [GSK1379714],38,0,19,8,0,31,10,34,0,0

SMILES,%Inh (SRPK2) [%],%Inh (SRPK3) [%],%Inh (STK16) [%],%Inh (STK33) [%],%Inh (STK35) [%],%Inh (STK36) [%],%Inh (STK39) [%],%Inh (SYK) [%],%Inh (SgK110) [%],%Inh (TAK1) [%]
O=C(Nc1n[nH]c2cc(-c3ccsc3)ccc12)C1CC1 [SB-732932],0,75,23,0,0,2,0,13,0,7
O=c1cc(N2CCOCC2)nc2n(Cc3ccccc3F)ccn12 [GSK2297428],0,0,0,0,0,0,0,21,0,0
COc1ccc(Nc2nccc(N3CCC(NC(=O)C(C)c4ccc(Cl)cc4)CC3)n2)cc1 (centres unmarked) [GSK1379812],0,8,10,0,0,18,38,32,27,0
COc1ccc(CSc2nnc(-c3ccc4nccn4c3)o2)cc1C(F)(F)F,0,16,3,2,16,10,0,0,0,33
Nc1nccc(-c2c(-c3ccc(F)cc3)ncn2C2CCN(Cc3ccccc3)CC2)n1 [SB-219980],0,0,0,33,79,29,0,0,0,7
COc1cccc(NC(=O)Nc2ccc(C)c(-c3ccc(C(=O)Nc4ccncc4)cc3)c2)c1 [GSK1398474],0,27,11,0,0,51,33,40,0,0
NS(=O)(=O)c1cccc(N/C=C2\C(=O)Nc3ccc(S(=O)(=O)Cc4c(Cl)cccc4Cl)cc32)c1 [GSK398099],0,0,19,0,0,0,0,0,0,0
Cc1ccc(-c2nc(Nc3ccncc3)c3ccccc3n2)s1 [GSK189015],0,18,12,12,18,0,15,5,0,0
COc1cccc(CNC(=O)NC2CCN(c3ccnc(Nc4ccc(F)cc4)n3)C2)c1 (centres unmarked) [GSK1379723],0,16,10,0,5,0,10,18,1,0
COc1ccc(Nc2nccc(N3CCC(NC(=O)c4cc5ccccc5s4)C3)n2)cc1 (centres unmarked) [GSK1379738],0,0,19,0,0,0,0,13,0,0
Cc1c(Cn2c3ccccc3n3c(=O)cc(N4CCOCC4)nc23)cccc1C(F)(F)F [GSK2306394],0,0,11,6,0,0,0,5,0,0
Cc1ccc(NC(=O)c2ccc(Cl)cc2)cc1-c1ccc(C(=O)Nc2ccncc2)cc1 [GSK1398467],0,0,7,0,0,0,6,3,0,0
Cc1ccc(NC(=O)Nc2ccccc2)cc1-c1ccc(C(=O)Nc2ccncc2)cc1 [GSK1398471],0,0,9,0,0,0,3,24,0,0
Cn1cnc2c(N)ncnc21 [SKF-97623],10,18,0,0,19,0,2,0,0,0
CNC(=O)c1ccc(C)c(-n2c(C)cc(OCc3ccc(F)cc3F)c(Br)c2=O)c1,0,6,3,0,0,1,0,14,0,12
Fc1ccc(-c2nc[nH]c2-c2ccncc2)cc1 [SB-217360],0,3,14,1,0,0,0,33,15,0
CC(C)c1cc(-c2ccc3c(N)n[nH]c3c2)nc(N)n1 [GSK2250882],0,29,21,0,0,0,0,0,0,1
CCn1c(-c2ccccc2)nc2cnccc21 [SB-733416],0,5,0,0,7,0,8,17,0,0
CNc1cc(-c2ccc3c(N)n[nH]c3c2)nc(N)n1 [GSK2224810],1,0,19,0,6,0,0,7,0,26
Cc1cccc2c(-c3ccncn3)c(-c3ccc(F)cc3)nn12 [GW515532],0,14,0,0,27,0,0,0,0,0
CS(=O)(=O)Cc1ccc(Nc2nccc(-c3c(-c4cccc(NC(=O)C5CCCCC5)c4)nn4ncccc34)n2)cc1 [GSK350559],0,0,12,4,9,81,37,4,0,2
Nc1ncnc2occ(-c3ccc4c(c3)CCN4C(=O)Cc3cc(F)ccc3F)c12 [GSK2645446],0,0,0,0,0,0,0,0,0,17
